Screening results from PubChem BioAssay.
Hits are enriched below; roughly 19% of the tested compounds scored in any of these assays.
DT40 TDP1 no CPT – qHTS for Inhibitors of human tyrosyl-DNA phosphodiesterase 1 (TDP1): qHTS in cells in absence of CPT. DT40 Tdp1-/- hTDP1 cells, no CPT, ATP luminescence, 48 h. Potency, µM (titrated, usually from 46.2 µM), actives largely listed as inhibitors. 420,000 compounds, 15% hits. AID 686978, 2013; further: nearly all actives have a fitted effect of over 55% in size
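Stably hTDP1-transfected Tdp1-null chicken DT40 cells were treated with library compounds minus camptothecin and grown for at least 48 hr at 37 °C, after which cellular ATP was quantified by luminescence.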
VP16 counter – Gal4-VP16 reporter inhibition counter-screen. Drosophila S2 Gal4-VP16 UAS-luciferase, luminescence, 20 h. 310,000 compounds, 3.5% hits. Potency, µM (top dose mostly 53.6 µM), hits mostly inhibitors;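 further: Gal4-VP16 expression switched on by copper sulfate through the metallothionein promoter; nearly all actives have a fitted effect of over 50% in size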
DT40 TDP1 CPT – DT40-hTDP1 cell growth loss with CPT; chicken DT40 Tdp1-/-;hTDP1 cells + 20 nM CPT, ATP luminescence, 48 h; Potency, µM (top dose mostly 46.2 µM), usual class: inhibitors; 420,000 compounds, 12% hits; AID 686979; further: nearly all actives have a fitted effect of over 55% in size
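Chicken DT40 Tdp1-/- cells stably complemented with human TDP1 were seeded at 400 cells/well in medium containing 20 nM camptothecin, exposed to pin-transferred compounds, and grown at 37 °C for at least 48 hr. Viability was read as ATP luminescence.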
TDP1 block – blocks human tyrosyl-DNA phosphodiesterase 1. 350,000 compounds, 0.28% hits. Potency, µM (doses to about 130 µM), actives largely listed as inhibitors. Q9NUW8. recombinant TDP1, AlphaScreen DNA substrate cleavage; further: nearly all actives have a fitted effect of over 40% in size
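Steps: enzyme plus compound, 15 min RT; add biotin/phosphotyrosine-FITC oligonucleotide (15 nM final), react 5 min; add donor/acceptor beads (10 ug/ml final), 10 min; read AlphaScreen. Tdp1 at 1 nM final.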
RORgamma inh – ROR gamma (mouse) transcription inhibition | P51450 | Drosophila S2 Gal4-RORgamma UAS-luciferase reporter, 20 h | Potency, µM (titrated, usually from 53.6 µM), actives largely listed as inhibitors | 310,000 compounds, 5.4% hits | AID 2551; further: nearly all actives have a fitted effect of over 60% in size
Target sequence (P51450 whole entry, looked up, the tested form may be a part): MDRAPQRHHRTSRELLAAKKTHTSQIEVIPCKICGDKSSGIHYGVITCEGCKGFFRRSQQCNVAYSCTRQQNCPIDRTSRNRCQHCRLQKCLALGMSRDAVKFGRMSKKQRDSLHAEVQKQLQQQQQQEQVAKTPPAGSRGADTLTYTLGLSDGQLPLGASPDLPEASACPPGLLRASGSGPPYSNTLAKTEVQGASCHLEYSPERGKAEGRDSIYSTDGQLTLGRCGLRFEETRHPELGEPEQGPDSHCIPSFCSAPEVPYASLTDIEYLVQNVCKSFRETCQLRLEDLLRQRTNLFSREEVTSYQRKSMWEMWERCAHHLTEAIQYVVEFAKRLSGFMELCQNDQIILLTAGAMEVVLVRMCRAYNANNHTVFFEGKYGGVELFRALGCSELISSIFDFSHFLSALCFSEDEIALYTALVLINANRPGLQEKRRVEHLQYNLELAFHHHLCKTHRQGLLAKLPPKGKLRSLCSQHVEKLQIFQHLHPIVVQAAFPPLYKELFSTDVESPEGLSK
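Read-out: Photinus luciferase luminescence; inhibitors lower reporter signal. Insect Schneider cells with Gal4-ROR gamma fusion under metallothionein promoter, UAS reporter; 700 uM final copper sulfate induction, 20 hr, ambient temperature.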
Hits are given with their value; - = inactive; ? = inconclusive; . = no result shown. The call rests on the fitted dose curve; in most records, active means well fitted curve in the direction sought with a large enough effect; inconclusive means small, poorly fitted or top-dose-only effect, or another doubt; inactive means no such curve, though single readings can be large; an effect the other way counts as inactive or inconclusive.

SMILES | DT40 TDP1 no CPT | VP16 counter | DT40 TDP1 CPT | TDP1 block | RORgamma inh
COc1ccccc1C(=O)n1nc(-c2ccc(Cl)cc2)nc1N | ? | - | ? | - | -
O=C(NCc1cccnc1)C1CCN(Cc2cc3ccccc3n2Cc2ccccc2)CC1 | 13µM | . | ? | - | .
Cc1cc(C)cc(OCCn2c(C3CC(=O)N(c4ccccc4Cl)C3)nc3ccccc32)c1 (configuration not stated) | 21µM | . | ? | . | .
CCN(CC)C(=O)CSc1nc2ccc(NC(=O)CSc3nnc(N)s3)cc2s1 | ? | - | ? | - | -
CC(C)n1nnnc1SCC(=O)c1ccc2c(c1)OCCO2 | ? | - | ? | - | -
CC1=C(C(=O)Nc2ccc(Cl)cc2)C(c2ccncc2)C(C#N)=C(SCC(N)=O)N1 (configuration not stated) | - | - | - | - | -
CCCCS(=O)(=O)c1oc(-c2ccc(F)cc2)nc1S(=O)(=O)c1ccc(C)cc1 | 0.58µM | . | 1µM | - | .
C[C@H]1CN(S(=O)C(C)(C)C)[C@@H](CCO)/C1=C\c1ccccc1 (some centres not stated) | ? | . | - | . | .
CCc1ccc(N2C=C(C(=O)OC)C(c3cccc4ccccc34)C(C#N)=C2N)cc1 (configuration not stated) | 8.2µM | . | 13µM | . | .
C=CCSC1=N/C(=C\c2cc(OCC)c(OC(C)=O)c([N+](=O)[O-])c2)C(=O)S1 | ? | ? | 16.4µM | - | -
O=C(Nc1ccc2c(c1)N(Cc1ccccc1)C(=O)c1ccccc1S2)NC1CC1 | - | ? | - | - | ?
CCCN(CCC)c1ccc(C2N=C(N)Nc3nc4ccccc4n32)cc1 (configuration not stated) | 16µM | . | 23µM | - | .
Cc1ccccc1-c1nn(-c2ccc(F)cc2F)cc1CNCCCN(C)C | 7.31µM | - | ? | - | -
CCc1ccc(OCC(=O)N/N=C(\C)c2ccc(O)cc2O)cc1 | 2.6µM | ? | 7.3µM | - | 13µM
CCc1ccc(C(O)(CNCc2ccccc2)c2ccccc2)cc1 (configuration not stated) | 21µM | 13µM | 23µM | . | -
CCOCCCNCc1ccc(OCc2ccccc2Cl)cc1 | ? | - | ? | - | -
Cc1cccc(OCC(=O)Nc2ccc3nc(Nc4cccc(C(F)(F)F)c4)cc(C)c3c2)c1 | 13µM | . | 21µM | - | .
O=C(NCCc1ccccc1)c1ccc2c(c1)S(=O)(=O)c1ccccc1C2=O | 13µM | . | ? | . | .
COC(=O)[C@@H]1C[C@@]2(O)[C@H](O)[C@H](O)[C@H](O)C[C@H]2N1Cc1cccc2ccccc12 | - | - | - | - | -
CCOc1ccccc1NC(c1nnc(-c2ccccc2)o1)c1ccc(F)cc1Cl (configuration not stated) | 20.6µM | . | ? | - | .
CCc1nn(CCCC(=O)NCc2ccc(OC(C)C)cc2)c(=O)c2cc3occc3n12 | 12µM | - | ? | - | -
O=C(Nc1ccc(Br)cc1)c1cccc(-n2cnnn2)c1 | - | - | ? | - | ?
O=C(CSc1nnc(-c2ccccn2)o1)Nc1ccccc1F | - | ? | - | - | -
CCCSc1nnc(NC(=O)c2ccco2)s1 | - | - | - | - | -
CCC(C)NC(=O)c1ccc2nc(Cc3ccc(OC)cc3)oc2c1 (configuration not stated) | ? | - | ? | - | ?
COc1ccc(N(Cc2ccccc2)S(=O)(=O)c2ccc(C)cc2)cc1 | ? | - | - | - | -
O=C(CCC(=O)c1ccc(F)cc1)Nc1cccnc1 | - | - | - | - | ?
COc1ccc(NC(=S)/N=C(\N)Nc2nc(C)c3ccc(C)cc3n2)cc1 | ? | 2µM | 18.4µM | - | 0.631µM
CCC(Sc1nc(C)cc(=O)[nH]1)C(=O)Nc1nc2c(s1)CCCC2 (configuration not stated) | - | - | ? | - | -
O=C(NCCSCc1ccco1)Nc1ccc(Cl)cc1 | 12µM | ? | ? | - | ?
